Screen size: about 5,500 compounds; about 2,000 (36%) were called active. Inconclusive results (about 18%) are left out. Rule as the data show it: active = normalized growth mostly below about 0.91 (no sharp cut-off); inconclusive = no clear call, values can overlap the other calls; inactive = mostly above about 0.92. This is one part of the list.
Assay: chemical genetic growth profiling, strain panel (AID 1159580);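 also: tested at 20 µM; growth read once vehicle control cultures reached saturation at 30 °C; 1 = growth at the plate median or of vehicle wells; lower values mean less growth of the strain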
Settings: growth OD

Measured: normalized growth

O=C1c2ccccc2C(=O)c2ccccc21
active: S. cerevisiae deletion strains, locus YNL248C, strain rpa49, stronger effect = lower value 0.837
inactive: S. cerevisiae deletion strains, locus YJR075W, strain HOC1, stronger effect = lower value 0.956 | S. cerevisiae deletion strains, locus YKL009W, strain mrt4, stronger effect = lower value 0.933 | S. cerevisiae deletion strains, locus YKL068W, stronger effect = lower value 0.986 | S. cerevisiae deletion strains, locus YKL085W, strain MDH1 (second series), stronger effect = lower value 0.97 | S. cerevisiae deletion strains, locus YKL085W, strain MDH1, stronger effect = lower value 0.97 | S. cerevisiae deletion strains, locus YKL160W, strain elf1, stronger effect = lower value 0.986 | S. cerevisiae deletion strains, locus YKL190W, strain CNB1, stronger effect = lower value 0.98 | S. cerevisiae deletion strains, locus YKR001C, strain vps1, stronger effect = lower value 0.972 | S. cerevisiae deletion strains, locus YKR026C, strain gcn3, stronger effect = lower value 1 | S. cerevisiae deletion strains, locus YKR091W, strain srl3, stronger effect = lower value 1 | S. cerevisiae deletion strains, locus YLL001W, strain dnm1, stronger effect = lower value 1.01 | S. cerevisiae deletion strains, locus YLL026W, stronger effect = lower value 0.993 | S. cerevisiae deletion strains, locus YLL041C, strain sdh2, stronger effect = lower value 0.993 | S. cerevisiae deletion strains, locus YLR027C, strain aat2, stronger effect = lower value 0.999 | S. cerevisiae deletion strains, locus YLR039C, strain RIC1, stronger effect = lower value 0.765 | S. cerevisiae deletion strains, locus YLR058C, strain SHM2, stronger effect = lower value 0.988 | S. cerevisiae deletion strains, locus YLR102C, strain apc9, stronger effect = lower value 0.989 | S. cerevisiae deletion strains, locus YLR113W, strain HOG1, stronger effect = lower value 1.1 | S. cerevisiae deletion strains, locus YLR221C, strain rsa3, stronger effect = lower value 0.969 | S. cerevisiae deletion strains, locus YLR258W, strain gsy2, stronger effect = lower value 0.993 | S. cerevisiae deletion strains, locus YLR262C, strain YPT6 (second series), stronger effect = lower value 0.96 | S. cerevisiae deletion strains, locus YLR262C, strain YPT6, stronger effect = lower value 0.71 | S. cerevisiae deletion strains, locus YLR268W, strain sec22, stronger effect = lower value 0.974 | S. cerevisiae deletion strains, locus YLR320W, strain mms22, stronger effect = lower value 0.903 | S. cerevisiae deletion strains, locus YLR330W, strain CHS5, stronger effect = lower value 0.993 | S. cerevisiae deletion strains, locus YLR342W, strain FKS1 (second series), stronger effect = lower value 0.938 | S. cerevisiae deletion strains, locus YLR342W, strain FKS1, stronger effect = lower value 1.01 | S. cerevisiae deletion strains, locus YLR357W, strain rsc2, stronger effect = lower value 0.976 | S. cerevisiae deletion strains, locus YLR370C, strain arc18, stronger effect = lower value 0.994 | S. cerevisiae deletion strains, locus YLR371W, strain rom2, stronger effect = lower value 0.975 | S. cerevisiae deletion strains, locus YLR384C, strain iki3, stronger effect = lower value 0.994 | S. cerevisiae deletion strains, locus YLR418C, strain cdc73, stronger effect = lower value 1.01 | S. cerevisiae deletion strains, locus YML016C, strain PPZ1, stronger effect = lower value 0.992 | S. cerevisiae deletion strains, locus YML032C, strain rad52, stronger effect = lower value 0.976 | S. cerevisiae deletion strains, locus YML120C, strain ndi1, stronger effect = lower value 1.01 | S. cerevisiae deletion strains, locus YML124C, strain tub3, stronger effect = lower value 0.989 | S. cerevisiae deletion strains, locus YMR058W, strain fet3, stronger effect = lower value 0.948 | S. cerevisiae deletion strains, locus YMR078C, strain ctf18, stronger effect = lower value 0.995 | S. cerevisiae deletion strains, locus YMR125W, strain sto1, stronger effect = lower value 1.08 | S. cerevisiae deletion strains, locus YMR129W, stronger effect = lower value 0.996 | S. cerevisiae deletion strains, locus YMR205C, strain PFK2, stronger effect = lower value 1.03 | S. cerevisiae deletion strains, locus YMR223W, strain ubp8, stronger effect = lower value 0.963 | S. cerevisiae deletion strains, locus YMR231W, strain pep5, stronger effect = lower value 0.998 | S. cerevisiae deletion strains, locus YMR263W, strain SAP30, stronger effect = lower value 0.97 | S. cerevisiae deletion strains, locus YMR307W, strain GAS1, stronger effect = lower value 0.804 | S. cerevisiae deletion strains, locus YNL067W, strain RPL9B, stronger effect = lower value 0.964 | S. cerevisiae deletion strains, locus YNL071W, strain lat1, stronger effect = lower value 0.955 | S. cerevisiae deletion strains, locus YNL128W, strain TEP1, stronger effect = lower value 0.946 | S. cerevisiae deletion strains, locus YNL153C, strain GIM3, stronger effect = lower value 1 | S. cerevisiae deletion strains, locus YNL183C, strain NPR1, stronger effect = lower value 0.961 | S. cerevisiae deletion strains, locus YNL209W, strain ssb2, stronger effect = lower value 0.978 | S. cerevisiae deletion strains, locus YNL233W, strain BNI4, stronger effect = lower value 0.995 | S. cerevisiae deletion strains, locus YNL250W, strain rad50, stronger effect = lower value 0.974 | S. cerevisiae deletion strains, locus YNL271C, strain bni1, stronger effect = lower value 0.978 | S. cerevisiae deletion strains, locus YNL298W, strain CLA4, stronger effect = lower value 0.975 | S. cerevisiae deletion strains, locus YNL307C, strain MCK1, stronger effect = lower value 0.971 | S. cerevisiae deletion strains, locus YNL322C, strain KRE1 (second series), stronger effect = lower value 1.03 | S. cerevisiae deletion strains, locus YNL322C, strain KRE1, stronger effect = lower value 0.987 | S. cerevisiae deletion strains, locus YNR049C, strain mso1, stronger effect = lower value 0.995 | S. cerevisiae deletion strains, locus YNR052C, strain pop2, stronger effect = lower value 0.99 | S. cerevisiae deletion strains, locus YOL006C, strain TOP1, stronger effect = lower value 0.97 | S. cerevisiae deletion strains, locus YOL012C, strain htz1 0.796 | S. cerevisiae deletion strains, locus YOL147C, strain pex11, stronger effect = lower value 1.01 | S. cerevisiae deletion strains, locus YOR001W, strain rrp6, stronger effect = lower value 0.991 | S. cerevisiae deletion strains, locus YOR061W, strain CKA2, stronger effect = lower value 0.988 | S. cerevisiae deletion strains, locus YOR069W, strain VPS5, stronger effect = lower value 1.01 | S. cerevisiae deletion strains, locus YOR070C, strain gyp1, stronger effect = lower value 0.996 | S. cerevisiae deletion strains, locus YOR080W, strain dia2, stronger effect = lower value 1.01 | S. cerevisiae deletion strains, locus YOR083W, strain WHI5, stronger effect = lower value 0.963 | S. cerevisiae deletion strains, locus YOR106W, strain vam3, stronger effect = lower value 0.945 | S. cerevisiae deletion strains, locus YOR136W, strain idh2, stronger effect = lower value 0.985 | S. cerevisiae deletion strains, locus YOR144C, strain elg1, stronger effect = lower value 0.992 | S. cerevisiae deletion strains, locus YOR184W, strain ser1, stronger effect = lower value 0.942 | S. cerevisiae deletion strains, locus YOR231W, strain MKK1, stronger effect = lower value 1.02 | S. cerevisiae deletion strains, locus YOR265W, strain rbl2, stronger effect = lower value 0.993 | S. cerevisiae deletion strains, locus YOR270C, strain vph1, stronger effect = lower value 0.804 | S. cerevisiae deletion strains, locus YOR290C, strain snf2, stronger effect = lower value 0.973 | S. cerevisiae deletion strains, locus YOR316C, strain cot1, stronger effect = lower value 0.996 | S. cerevisiae deletion strains, locus YPL051W, strain arl3, stronger effect = lower value 0.926 | S. cerevisiae deletion strains, locus YPL055C, strain LGE1, stronger effect = lower value 0.9 | S. cerevisiae deletion strains, locus YPL078C, strain atp4, stronger effect = lower value 0.96 | S. cerevisiae deletion strains, locus YPL106C, strain sse1, stronger effect = lower value 0.954 | S. cerevisiae deletion strains, locus YPL240C, strain hsp82, stronger effect = lower value 0.995 | S. cerevisiae deletion strains, locus YPL241C, strain CIN2, stronger effect = lower value 0.953 | S. cerevisiae deletion strains, locus YPL256C, strain CLN2, stronger effect = lower value 1.08 | S. cerevisiae deletion strains, locus YPR119W, strain clb2, stronger effect = lower value 0.996 | S. cerevisiae deletion strains, locus YPR141C, strain kar3, stronger effect = lower value 0.99 | S. cerevisiae deletion strains, locus YPR163C, strain tif3, stronger effect = lower value 0.996 | S. cerevisiae deletion strains, locus YPR167C, strain met16, stronger effect = lower value 1 | S. cerevisiae deletion strains, strain wtn01, stronger effect = lower value 0.988 | S. cerevisiae strains, strain wild type, stronger effect = lower value 0.995
